According to PubChem BioAssay AID504333 (National Center for Advancing Translational Sciences (NCATS), 2011):
The whole screen tested about 360,000 compounds, of which about 16,000 (4.4%) were called active. Roughly 9% stayed inconclusive and do not appear here. The call rests on the fitted dose curve; in most records, active means well fitted inhibition curve with a large enough effect; inconclusive means small, poorly fitted or top-dose-only effect; inactive means no such curve, though single readings can be large or run the other way. Many of the other results were omitted from the sample, so actives are more common in it than they were.

target: Bromodomain adjacent to zinc finger domain protein 2B (Homo sapiens) (UniProt Q9UIF8); assay: qHTS Assay for Inhibitors of BAZ2B; settings: AlphaScreen BAZ2B-H3K14Ac peptide displacement; series mostly up to 114 µM; activity change, negative = inhibition: at the top concentration; further: nearly all actives have a fitted effect of over 60% in size
Sequence (Q9UIF8 whole entry, looked up, the tested form may be a part): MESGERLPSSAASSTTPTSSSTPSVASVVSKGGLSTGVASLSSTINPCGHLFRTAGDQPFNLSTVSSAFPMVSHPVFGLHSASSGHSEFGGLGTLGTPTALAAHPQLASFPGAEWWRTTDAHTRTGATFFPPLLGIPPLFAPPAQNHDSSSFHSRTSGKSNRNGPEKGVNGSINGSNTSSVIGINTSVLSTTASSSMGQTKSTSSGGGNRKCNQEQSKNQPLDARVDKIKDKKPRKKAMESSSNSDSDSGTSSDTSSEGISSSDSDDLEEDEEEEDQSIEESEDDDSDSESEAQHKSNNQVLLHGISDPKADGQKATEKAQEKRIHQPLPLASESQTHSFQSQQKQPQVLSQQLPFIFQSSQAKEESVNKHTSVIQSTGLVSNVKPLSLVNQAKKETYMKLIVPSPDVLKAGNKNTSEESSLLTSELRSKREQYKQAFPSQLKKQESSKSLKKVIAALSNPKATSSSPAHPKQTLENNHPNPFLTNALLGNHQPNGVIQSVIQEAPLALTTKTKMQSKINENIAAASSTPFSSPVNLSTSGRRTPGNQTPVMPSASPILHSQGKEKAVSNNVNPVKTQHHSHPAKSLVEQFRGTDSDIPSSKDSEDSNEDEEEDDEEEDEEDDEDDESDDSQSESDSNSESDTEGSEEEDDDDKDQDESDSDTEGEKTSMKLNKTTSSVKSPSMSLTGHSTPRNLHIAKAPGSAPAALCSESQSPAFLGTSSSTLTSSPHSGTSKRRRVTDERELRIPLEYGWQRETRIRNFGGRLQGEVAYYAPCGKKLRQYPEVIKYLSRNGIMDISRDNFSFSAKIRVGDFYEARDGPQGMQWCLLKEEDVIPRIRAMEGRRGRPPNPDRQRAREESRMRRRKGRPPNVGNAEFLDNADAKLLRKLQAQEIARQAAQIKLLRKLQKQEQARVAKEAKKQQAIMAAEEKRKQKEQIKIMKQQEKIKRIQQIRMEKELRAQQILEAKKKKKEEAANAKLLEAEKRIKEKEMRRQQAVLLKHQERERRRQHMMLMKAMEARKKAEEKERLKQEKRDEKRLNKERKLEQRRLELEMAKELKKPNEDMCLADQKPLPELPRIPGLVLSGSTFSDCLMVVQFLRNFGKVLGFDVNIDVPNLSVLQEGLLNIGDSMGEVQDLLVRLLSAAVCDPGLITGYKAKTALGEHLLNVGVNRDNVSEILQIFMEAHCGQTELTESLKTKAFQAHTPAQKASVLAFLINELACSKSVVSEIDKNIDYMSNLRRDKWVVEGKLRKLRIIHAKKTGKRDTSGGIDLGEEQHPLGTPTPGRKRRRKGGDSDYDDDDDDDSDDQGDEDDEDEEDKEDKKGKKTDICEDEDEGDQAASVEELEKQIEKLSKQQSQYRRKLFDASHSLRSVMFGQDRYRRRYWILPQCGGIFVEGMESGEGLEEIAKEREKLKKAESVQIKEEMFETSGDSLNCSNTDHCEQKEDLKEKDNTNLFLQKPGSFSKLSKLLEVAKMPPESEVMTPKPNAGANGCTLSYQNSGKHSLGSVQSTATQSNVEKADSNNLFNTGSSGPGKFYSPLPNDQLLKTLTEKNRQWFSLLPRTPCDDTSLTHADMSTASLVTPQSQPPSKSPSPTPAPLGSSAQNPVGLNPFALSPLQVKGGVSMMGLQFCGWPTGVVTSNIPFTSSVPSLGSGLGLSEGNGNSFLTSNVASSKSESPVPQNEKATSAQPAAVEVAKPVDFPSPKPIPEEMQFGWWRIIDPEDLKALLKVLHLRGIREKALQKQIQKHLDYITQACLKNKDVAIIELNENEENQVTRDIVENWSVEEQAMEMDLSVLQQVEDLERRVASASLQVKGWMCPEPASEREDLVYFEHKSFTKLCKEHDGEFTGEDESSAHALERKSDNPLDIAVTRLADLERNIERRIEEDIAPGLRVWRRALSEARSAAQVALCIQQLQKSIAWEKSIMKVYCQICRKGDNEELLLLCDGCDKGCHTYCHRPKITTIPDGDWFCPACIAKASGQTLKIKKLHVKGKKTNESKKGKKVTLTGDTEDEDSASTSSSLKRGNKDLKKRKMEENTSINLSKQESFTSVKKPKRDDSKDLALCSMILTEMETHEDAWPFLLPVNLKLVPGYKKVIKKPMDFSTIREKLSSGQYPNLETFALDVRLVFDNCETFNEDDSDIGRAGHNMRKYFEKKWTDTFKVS
Outline: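 BAZ2B (50 nM) with biotin-H3(5-23)K14Ac peptide (50 nM) in PBS pH 7.4, 0.01% Tween-20, preformed 30 min, then compound 30 min at room temperature; top concentration 110uM. AlphaScreen streptavidin donor/nickel chelate acceptor beads (10 ug/mL final), 20 min dark, signal read.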
On the % scale 0 is the no-effect control and ±100 the full control effect; potency means the concentration at half of the fitted maximal effect.

Compound	activity change, negative = inhibition	Potency
COc1cccc(S(=O)(=O)NCc2ccc(C(=O)NCc3ccccn3)cc2)c1	-1.71% (inactive)	
COC(=O)CCCC1=CC2=CC(=O)C(C)(OC(=O)c3cccs3)C(=O)C2=CN1CC1CC1 (stereo not drawn)	-30.3% (inactive)	
NC(=O)CSc1c[nH]c2ccccc12	7.21% (inactive)	
CCOc1ccc(-c2nonc2NC(=O)c2oc3ccc(C)cc3c2C)cc1OCC	1.66% (inactive)	
COc1ccccc1-c1noc(-c2ccc(NCc3ccccc3)c([N+](=O)[O-])c2)n1	-4.93% (inactive)	
CCc1ccccc1NC(=O)N1CCC2(CC1)Oc1ccccc1C(=O)N2Cc1ccccc1F	-2.22% (inactive)	
Cc1cccc(NC(=O)CSc2nc(-c3ccco3)cc(C(F)(F)F)n2)c1C	-0.898% (inactive)	
O=C(NCCCc1ccccc1)C(=O)c1c[nH]c2ccccc12	-19% (inactive)	
N#Cc1ccc(CSc2ncccn2)cc1	-21.7% (inactive)	
O=C(NCCc1ccco1)c1nn(Cc2ccccc2)c(=O)c2ccccc12		50.1 µM (active)
CC(=O)Nc1cccc(NC(=O)CSc2nccn2Cc2ccc(F)cc2)c1	-24.5% (inactive)	
CCOc1ccc(CNCc2c(C(=O)O)c(C)n(Cc3cccc(OC)c3)c2C)cc1OC	-11.8% (inactive)	
COc1cc(NC(=O)c2cc(C3CC3)nc3c2c(C)nn3-c2ccccc2)cc(OC)c1	10.3% [at 57.1 µM] (inactive)	
CSc1nc(=O)c2c(n1C)NC(=O)CC2c1ccccc1OC(C)C (stereo not drawn)		inactive
O=C(O)c1n[nH]nc1-c1ccccc1		56.2 µM (active)
Cc1ccc(Nc2nc(-c3ccc(O)cc3O)cs2)nc1		50.1 µM (active)
COc1ccc(CCNC(=O)CCc2ccccc2O)cc1OC	11.6% (inactive)	
COc1ccc(Cl)cc1NC(=O)CCC(=O)c1ccc(C)cc1	-0.278% (inactive)	
O=C(Nc1ncccc1O)c1ccc(C(=O)c2ccccc2)cc1	-32.2% (inactive)	
CCc1ccc(NC(=O)CSc2nc3c([nH]c4ccccc43)c(=O)n2-c2cccc(OC)c2)cc1	-13.9% (inactive)	
O=C(Nc1ccccc1)/C(=C\c1ccco1)NC(=O)c1ccco1	-17.7% (inactive)	

Compound	activity change, negative = inhibition	Potency
O=C(NCCCO)c1nn(-c2ccc(Cl)cc2)nc1CO	1.22% (inactive)	
O=C(c1ccc2c(c1)N(Cc1ccc(Cl)cc1)C(=O)c1ccccc1S2(=O)=O)N1CCCCC1	-21% (inactive)	
Cc1ccc(CCNC(=O)c2ccc3c(c2)nc2n3CCC(C)C2)cc1 (stereo not drawn)	-1.73% (inactive)	
CC1=CC(C)(C)Nc2ccc(OC(=O)C(Cc3ccccc3)N3C(=O)C4CCCCC4C3=O)cc21 (stereo not drawn)	-37.8% (inactive)	
CN(C)c1ccc(/C=C2\NC(=S)N(Cc3ccccc3)C2=O)cc1		28.2 µM (active)
Cc1cccc(C)c1NC(=O)CNC(=O)c1ccc2c(c1)OCCO2	7.19% (inactive)	
Cc1cccc(NC(=O)c2ccc(F)c(S(=O)(=O)N(C)C3CCCCC3)c2)c1	0.102% (inactive)	
COc1ccc(NC(=O)Nc2cccc(-c3noc(C)n3)c2)cc1	2.5% (inactive)	
CCN(CC)S(=O)(=O)c1cc(C(=O)Nc2ccccn2)ccc1C	-5.55% (inactive)	
CCOc1ccc2[nH]c(C(=O)N/N=C/c3cccc(OC)c3OC)cc2c1	-3.47% (inactive)	
CCC(=O)N1CCc2cc(CNC(=O)Nc3ccccc3Cl)ccc21	-7.45% (inactive)	
O=C(Cn1cc(SCc2cccc(Cl)c2)c2ccccc21)N1CCCCC1	1.17% (inactive)	
Cc1ccc(CN(C(=O)COc2ccc(Cl)cc2C)C2CCS(=O)(=O)C2)o1 (stereo not drawn)	-27.3% (inactive)	
O=c1cc(CSc2ncn[nH]2)[nH]c2ccc(F)cc12	5.18% (inactive)	
O=C(CN1CCCCCC1)Nc1c(Cl)cc(Cl)cc1Cl	-1.52% (inactive)	
Cc1ccc(S(=O)(=O)NCc2nc3nc(C)cc(C)n3n2)cc1	-1.01% (inactive)	
COc1ccccc1Cn1c(CO)nc2ccccc21	-9% (inactive)	
CCCCNC(=O)c1ccc2c(c1)NC(=O)C(C(C)C)N2 (stereo not drawn)	-2.58% (inactive)	
CCOc1ccccc1/C=c1\sc2nc(-c3ccco3)nn2c1=O		50.1 µM (active)
COc1cc(CN2CCC(C(N)=O)CC2)ccc1OCc1ccccc1	-14.9% (inactive)	
CCCCOc1ccc(CN2C(=O)C(=O)c3cc(Br)cc(C)c32)cc1OC		6.31 µM (active)

Compound	activity change, negative = inhibition	Potency
CCOc1ccccc1NC(=O)CN1CCN(S(=O)(=O)c2ccc(Br)cc2)CC1	7.77% [at 57.1 µM] (inactive)	
CN(C)c1ccc(/C=C/C(=O)c2ccc(C(C)(C)C)cc2)cc1[N+](=O)[O-]		8.91 µM (active)
COC(=O)c1ccccc1NC(=O)C(Cc1ccccc1)N1Cc2ccccc2C1=O (stereo not drawn)	-0.606% (inactive)	
O=C(NCCCn1ccnc1)c1cc2c(s1)CCCC2		56.2 µM (active)
Cc1ccc(NC(=O)CSc2nc(CSc3ccc(C)cc3)cc(=O)[nH]2)cc1	-33.2% (inactive)	
Cc1cc(C)c(OCC(=O)N/N=C/c2ccco2)c(C)c1	3.11% (inactive)	
Cc1ccc(NC(=S)NCCc2ccc(Cl)cc2)c(C)c1		79.4 µM (active)
CCN(CC)S(=O)(=O)c1ccc2c(c1)nc(CN(C)C(=O)Nc1ccc(Cl)cc1)n2C	-2.28% (inactive)	
Cc1ccc(/C=N/NC(=O)c2cc3ccccc3cc2O)o1	-28.4% (inactive)	
Cc1cc([N+](=O)[O-])ccc1NC1CCCC1	-0.979% (inactive)	
CCOC(=O)c1ccc(NC(=O)CC2C(=O)N(c3cccc(OC)c3)C(=O)N2C2CCCCC2)cc1 (stereo not drawn)	-9.85% (inactive)	
O=C(NC(=S)Nc1cc(C(F)(F)F)ccc1N1CCOCC1)c1ccc(-c2cccc(Cl)c2)o1	-35.6% (inactive)	
O=C(Nc1nnc(C2=COCCO2)o1)c1ccc([N+](=O)[O-])s1		79.4 µM (active)
N/C(=N\OC(=O)c1ccc([N+](=O)[O-])cc1)c1ccccn1	-10.2% (inactive)	
O=C1N=C(N2CCCC2)S/C1=C\c1cccc(Br)c1	-1.32% (inactive)	
CN(Cc1ccccc1)c1ccc(-c2nc(-c3ccccc3)no2)cc1[N+](=O)[O-]	-22.6% (inactive)	
O=C(NCCCn1ccnc1)C(=O)NCC1OCCN1S(=O)(=O)c1cc(F)ccc1F (stereo not drawn)		7.94 µM (active)
COc1cc(-c2noc(-c3ccc(N4CCCC4)c([N+](=O)[O-])c3)n2)cc(OC)c1OC	-9.72% (inactive)	
COc1cc2cc(C(=O)N/N=C/c3cccc(OC)c3OC)[nH]c2cc1OC	-4.94% (inactive)	
CCOC(=O)c1[nH]cnc1C(=O)NC1CCCCC1		50.1 µM (active)
Cc1nn(-c2ccc(F)cc2)c(-n2cccc2)c1C(=O)N1CCN(c2ccccc2)CC1	-11.9% (inactive)	
